Where “and” joins values, the source holds several entries; their conditions need not be identical. Equal entries are not always repeated. Calls of active or inactive are those of the source.
Assay: A549 lung cancer cell viability effects, profiling panel, resazurin fluorescence, 24 h, PK04 Diversity Set (AID 1171); further: test concentration not given here
Details: higher = more signal, called active from +8 up or from −8 down

SMILES	z-score
COC(=O)C1=C(C)N(Cc2ccccc2)C2=C(C(C)=O)C[C@@](O)(C(=O)OC)C(=O)N2[C@@H]1c1ccccc1	1.25 (inactive) and 1.03 (inactive)
CCC[C@@H]1C[C@@]1(CCC)[C@@H](NC(=O)c1ccc(-c2ccccc2)cc1)c1cccc(Cl)c1	2.06 (inactive) and 0.608 (inactive)
C=CCN(CCCC)C(=O)C1N(CCOCCO)C(=O)C2C(C(=O)O)C3C=CC21O3 (stereo not given)	-0.169 (inactive) and -0.593 (inactive)
C=CCN(Cc1ccccc1)C(=O)C1N(CCOCCO)C(=O)C2C(C(=O)O)C3C=CC21O3 (stereo not given)	-0.474 (inactive) and 0.0887 (inactive)
C=CC[C@@H](O)c1ccc(O)c2ccccc12	-0.308 (inactive) and -0.572 (inactive)
CO[C@@H]1C=CCC(=O)N2CCC[C@H]2C(=O)OC[C@H](C)C(=O)OC[C@H]1C	0.87 (inactive)
CN1C(=O)C2CC=C([C@H]3Oc4ccccc4S(=O)(=O)N4CCC[C@@H]34)CC2C1=O (stereo not given in full)	0.0976 (inactive) and -0.125 (inactive)
CCOC(=O)c1ccc(NC(=O)O[C@H]2[C@H](OC(=O)Nc3ccccc3)[C@@H](OC(=O)Nc3ccccc3)[C@@H](OC)O[C@@H]2CO)cc1	-3.35 (inactive) and -3.84 (inactive)
C=CCN(Cc1ccccc1)C(=O)C(c1cccs1)N(C(=O)/C=C\C(=O)O)c1c(Cl)cccc1CO (stereo not given)	0.351 (inactive) and -0.519 (inactive)
CC(CO)N1C(=O)[C@@H]2C3C(=O)OCCC=C[C@H]3OC23C=CCN(CCN2CCOCC2)C(=O)[C@@H]13 (stereo not given in full)	-0.298 (inactive) and 0.141 (inactive)
